Test results as given in PubChem BioAssay.
Calls of active or inactive are those of the source.

Legend:
[1] = target: Albumin (Bos taurus) (UniProt P02769); assay: compounds binding labelled BSA control protein – biochemical, small-molecule microarray, Alexa647 label, 635/667 nm fluorescence, artefact control for SMM control protein annotation, profiling panel (AID 1118); conditions: BSA-A647 binding, fluorescence 635 nm, higher = more signal;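 further: score merges 667 nm emission intensity and signal-to-noise per printed compound spot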
Chain of Albumin (Bos taurus) (P02769 whole entry, looked up): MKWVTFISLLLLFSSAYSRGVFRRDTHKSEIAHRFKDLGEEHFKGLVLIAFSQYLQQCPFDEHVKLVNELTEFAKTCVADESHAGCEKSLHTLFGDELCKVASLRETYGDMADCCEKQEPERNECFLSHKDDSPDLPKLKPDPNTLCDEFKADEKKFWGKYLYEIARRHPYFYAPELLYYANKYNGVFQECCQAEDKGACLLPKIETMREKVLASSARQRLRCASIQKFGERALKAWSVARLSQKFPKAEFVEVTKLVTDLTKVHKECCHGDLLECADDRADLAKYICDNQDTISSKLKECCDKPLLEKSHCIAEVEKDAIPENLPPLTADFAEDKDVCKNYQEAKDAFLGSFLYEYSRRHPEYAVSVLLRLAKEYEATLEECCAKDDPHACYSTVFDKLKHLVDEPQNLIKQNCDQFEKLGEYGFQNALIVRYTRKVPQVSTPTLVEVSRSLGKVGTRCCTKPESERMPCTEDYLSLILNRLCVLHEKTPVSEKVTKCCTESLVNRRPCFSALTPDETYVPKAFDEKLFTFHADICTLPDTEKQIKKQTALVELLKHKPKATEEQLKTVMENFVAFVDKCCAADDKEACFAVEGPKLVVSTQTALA

[2] = probe aXIP binding to arrayed compounds – biochemical, NeuroSMM set, 635/667 nm fluorescence, primary screen (AID 1119); conditions: small-molecule microarray, higher = more signal, called active from +8 up or from −8 down;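 further: probe is the protein aXip251-270 applied at 1 µg/mL to compound-printed slides; binding of probe to printed compounds measured as 667 nm fluorescence plus signal to noise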
[3] = probe aNOTCH3 binding on compound microarray – biochemical, small-molecule microarray, 635/667 nm fluorescence, primary screen (AID 1120); conditions: higher = more signal;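 further: probe is a biotin-tagged antibody raised against NOTCH3 rather than NOTCH3 protein; score merges spot fluorescence near 667 nm with spot signal to noise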
[4] = probe aNOTCH2 binding on compound microarray – biochemical, small-molecule microarray, 635/667 nm fluorescence, primary screen (AID 1121); conditions: higher = more signal;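 further: score merges feature fluorescence read at 667 nm with its signal to noise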
[5] = target: Carbonic anhydrase 2 (Homo sapiens) (UniProt P00918); assay: compounds binding carbonic anhydrase 2 – biochemical, small-molecule microarray, Alexa647-labelled CAII, profiling panel (AID 1122); conditions: CAII-A647 binding fluorescence, higher = more signal
[6] = COS7 lysate on small-molecule microarray, probe aHis, 635 nm (AID 1123); conditions: COS7 cell lysate, fluorescence, higher = more signal;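 further: z-score combines 667nm fluorescence intensity with signal-to-noise per printed compound spot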
[7] = probe aLAP1 signal on lysate-treated microarray – cell lysate, small-molecule microarray, COS7 lysate, primary screen (AID 1124); conditions: probe aLAP1, fluorescence, higher = more signal;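 further: lysate comes from COS7 cells expressing LAP1 and is applied at 0.3 µg/mL; score merges spot fluorescence near 667 nm with signal-to-noise over triplicate slides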
[8] = test system: Sam68 (KHDRBS1); assay: compounds binding KHDRBS1 protein – biochemical, small-molecule microarray, 635 nm fluorescence, primary screen (AID 1125); conditions: higher = more signal;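 further: score merges 667 nm channel intensity with signal to noise over triplicate slides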
[9] = test system: Chordin-like protein 2 (CHRDL2); assay: compounds binding chordin-like 2 – biochemical, small-molecule microarray, 635 nm fluorescence, primary screen (AID 1126); conditions: fluorescence 635 nm, higher = more signal;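 further: printed compound slides probed with Chrdl2 protein at 4 µg/mL for 1 h at 4 C; score merges 667 nm emission intensity with signal to noise over three replicate slides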
[10] = target: Concanavalin-A (Canavalia ensiformis) (UniProt P02866); assay: compounds binding concanavalin A lectin – biochemical, small-molecule microarray, Alexa647 label, 635 nm, artefact control for SMM control protein annotation, primary screen (AID 1127); conditions: ConA-A647 binding fluorescence, higher = more signal;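 further: z combines 667 nm emission intensity with signal-to-noise across three replicate slides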
Chain of Concanavalin-A (Canavalia ensiformis) (P02866 whole entry, looked up): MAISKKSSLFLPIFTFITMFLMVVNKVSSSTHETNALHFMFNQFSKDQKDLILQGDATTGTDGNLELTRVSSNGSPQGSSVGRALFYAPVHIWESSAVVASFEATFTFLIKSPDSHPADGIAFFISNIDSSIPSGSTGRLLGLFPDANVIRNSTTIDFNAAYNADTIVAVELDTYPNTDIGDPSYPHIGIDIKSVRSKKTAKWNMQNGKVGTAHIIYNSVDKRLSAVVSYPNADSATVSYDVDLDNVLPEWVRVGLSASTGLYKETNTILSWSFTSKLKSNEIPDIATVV

[11] = compounds binding Alexa647 anti-His antibody – biochemical, small-molecule microarray, 635 nm fluorescence, artefact control for SMM control protein annotation, primary screen (AID 1128); conditions: higher = more signal;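 further: score merges feature fluorescence with signal-to-noise for each printed compound spot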
[12] = test system: Human papillomavirus type 1a E7 protein (residues 1-88); assay: HPV1a E7 small-molecule binders, primary screen, biochemical, small-molecule microarray, residues 1-88, 635 nm (AID 1129); conditions: small-molecule microarray binding, fluorescence 635 nm; higher = more signal
[13] = target: Focal adhesion kinase 1 (Homo sapiens) (UniProt Q05397); assay: PTK2 protein binding on printed compound slides – biochemical, small-molecule microarray, 635/667 nm fluorescence, BSA, DTT, primary screen (AID 1130); conditions: 635 nm fluorescence, higher = more signal;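 further: composite of spot emission at 667 nm and signal to noise over triplicate slides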
Chain of Focal adhesion kinase 1 (Homo sapiens) (Q05397 whole entry, looked up): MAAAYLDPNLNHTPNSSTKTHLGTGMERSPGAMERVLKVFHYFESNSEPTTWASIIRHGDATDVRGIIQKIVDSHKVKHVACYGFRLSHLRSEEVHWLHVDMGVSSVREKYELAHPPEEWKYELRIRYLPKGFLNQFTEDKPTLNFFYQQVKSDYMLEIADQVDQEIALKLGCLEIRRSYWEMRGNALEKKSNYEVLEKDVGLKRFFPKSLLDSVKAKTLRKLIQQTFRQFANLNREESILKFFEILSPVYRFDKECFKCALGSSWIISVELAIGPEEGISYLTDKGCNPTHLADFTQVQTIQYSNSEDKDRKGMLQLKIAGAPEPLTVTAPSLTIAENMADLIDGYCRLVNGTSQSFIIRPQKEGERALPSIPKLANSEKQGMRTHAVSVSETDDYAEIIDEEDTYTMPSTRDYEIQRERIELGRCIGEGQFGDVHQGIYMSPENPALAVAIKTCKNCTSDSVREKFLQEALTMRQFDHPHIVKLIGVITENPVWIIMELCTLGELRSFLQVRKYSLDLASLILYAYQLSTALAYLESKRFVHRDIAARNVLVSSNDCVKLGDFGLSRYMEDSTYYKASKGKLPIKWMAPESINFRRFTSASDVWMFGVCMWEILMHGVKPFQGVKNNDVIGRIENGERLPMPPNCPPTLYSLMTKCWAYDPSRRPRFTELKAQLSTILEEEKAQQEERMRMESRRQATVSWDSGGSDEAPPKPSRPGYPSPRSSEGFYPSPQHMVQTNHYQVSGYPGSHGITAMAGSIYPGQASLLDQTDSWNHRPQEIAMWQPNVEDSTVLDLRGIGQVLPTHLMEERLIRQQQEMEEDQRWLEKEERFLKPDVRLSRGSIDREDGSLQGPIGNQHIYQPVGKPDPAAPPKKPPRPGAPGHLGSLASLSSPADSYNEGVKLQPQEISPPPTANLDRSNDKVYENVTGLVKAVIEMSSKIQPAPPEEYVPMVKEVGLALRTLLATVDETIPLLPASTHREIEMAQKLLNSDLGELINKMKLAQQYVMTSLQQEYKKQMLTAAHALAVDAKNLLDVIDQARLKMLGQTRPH

[14] = test system: Fibrinogen (Alexa647-labelled); assay: Alexa647-fibrinogen binding to printed small molecules – biochemical, small-molecule microarray, 635/667 nm fluorescence, artefact control for SMM control-protein annotation, profiling panel (AID 1131); conditions: fibrinogen-A647 binding fluorescence, higher = more signal;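 further: z-score merges 667 nm fluorescence with per-spot signal-to-noise over triplicate slides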
[15] = target: Follistatin (Homo sapiens) (UniProt P19883); assay: FST protein binding to printed compounds – biochemical, small-molecule microarray, 635/667 nm fluorescence, primary screen (AID 1132); conditions: 635 nm fluorescence, higher = more signal
Chain of Follistatin (Homo sapiens) (P19883 whole entry, looked up): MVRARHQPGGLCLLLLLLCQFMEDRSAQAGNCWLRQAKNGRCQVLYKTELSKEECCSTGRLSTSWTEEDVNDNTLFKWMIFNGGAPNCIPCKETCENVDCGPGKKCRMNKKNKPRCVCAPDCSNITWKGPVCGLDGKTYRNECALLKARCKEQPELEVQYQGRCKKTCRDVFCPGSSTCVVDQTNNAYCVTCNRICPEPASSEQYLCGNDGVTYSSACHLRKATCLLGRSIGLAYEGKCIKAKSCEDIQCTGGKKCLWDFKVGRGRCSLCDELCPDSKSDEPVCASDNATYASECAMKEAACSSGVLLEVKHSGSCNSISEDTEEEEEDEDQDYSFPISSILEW

[16] = target: Fibroblast growth factor 2 (Homo sapiens) (UniProt P09038); assay: basic fibroblast growth factor binding to printed compounds – biochemical, small-molecule microarray, 635/667 nm fluorescence, primary screen (AID 1133); conditions: FGF2, fluorescence 635/667, higher = more signal
Chain of Fibroblast growth factor 2 (Homo sapiens) (P09038 whole entry, looked up): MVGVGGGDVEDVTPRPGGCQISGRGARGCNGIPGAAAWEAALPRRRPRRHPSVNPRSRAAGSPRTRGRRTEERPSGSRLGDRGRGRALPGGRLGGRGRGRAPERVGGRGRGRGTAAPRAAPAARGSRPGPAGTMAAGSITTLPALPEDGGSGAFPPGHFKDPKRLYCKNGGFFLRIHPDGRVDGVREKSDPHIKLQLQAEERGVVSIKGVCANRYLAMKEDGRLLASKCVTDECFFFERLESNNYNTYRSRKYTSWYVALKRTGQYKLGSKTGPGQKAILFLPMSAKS

[17] = JC-1 mitochondrial potential readout, lung cancer cells – cell-based, A549, JC-1 fluorescence, basal, 24 h, 100 nL, profiling panel (AID 1138); conditions: higher = more signal;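 further: A549 lung adenocarcinoma cells under basal conditions with no added stimulus; test concentration not given here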
[18] = test system: Lefty1; assay: Lefty1 protein binding to printed compounds – biochemical, small-molecule microarray, 635/667 nm fluorescence, primary screen (AID 1139); conditions: fluorescence 635/667, higher = more signal
[19] = test system: wheat germ agglutinin (Triticum aestivum), Alexa647-labelled; assay: Alexa647-WGA lectin binding to printed small molecules – biochemical, small-molecule microarray, 635/667 nm fluorescence, artefact control for SMM control-protein annotation, profiling panel (AID 1140); conditions: WGA-A647 binding, 635 nm fluorescence, higher = more signal;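 further: score merges 667 nm feature emission with signal to noise over triplicate slides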
[20] = target: Luciferin 4-monooxygenase (Photinus pyralis) (UniProt P08659); assay: inhibition of purified Photinus pyralis luciferase – biochemical, luminescence, purified enzyme, 2006 set, primary screen (AID 1141); conditions: purified firefly luciferase, SteadyGlo luminescence, 30 min; higher = more signal, called active from +8 up or from −8 down;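 further: cell-free assay with purified firefly luciferase at 100 ng per well in PBS; test concentration not given here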
Chain of Luciferin 4-monooxygenase (Photinus pyralis) (P08659 whole entry, looked up): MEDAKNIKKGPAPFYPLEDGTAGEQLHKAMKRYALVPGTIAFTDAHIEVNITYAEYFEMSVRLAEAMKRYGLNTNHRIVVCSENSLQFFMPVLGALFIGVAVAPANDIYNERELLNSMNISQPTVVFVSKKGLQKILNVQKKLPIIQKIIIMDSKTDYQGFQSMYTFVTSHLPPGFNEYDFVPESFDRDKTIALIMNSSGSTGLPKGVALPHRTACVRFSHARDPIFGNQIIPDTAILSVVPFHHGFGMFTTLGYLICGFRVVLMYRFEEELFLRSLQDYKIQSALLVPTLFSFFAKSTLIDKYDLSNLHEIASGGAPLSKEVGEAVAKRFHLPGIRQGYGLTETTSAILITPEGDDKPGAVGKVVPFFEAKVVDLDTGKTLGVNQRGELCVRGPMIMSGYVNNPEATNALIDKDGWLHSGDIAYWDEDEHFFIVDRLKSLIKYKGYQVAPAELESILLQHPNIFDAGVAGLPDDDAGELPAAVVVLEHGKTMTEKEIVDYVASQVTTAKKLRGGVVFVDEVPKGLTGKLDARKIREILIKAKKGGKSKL

| SMILES | composite z-score [1] | composite Z-score [2] | composite z-score [3] | composite z-score [4] | composite z-score [5] | composite z-score [6] | composite z-score [7] | composite z-score [8] | composite z-score [9] | composite z-score [10] | composite z-score [11] | composite z-score [12] | composite z-score [13] | composite z-score [14] | composite z-score [15] | composite z-score [16] | z-score [17] | composite z-score [18] | composite z-score [19] | z-score [20] |
| --- | --- | --- | --- | --- | --- | --- | --- | --- | --- | --- | --- | --- | --- | --- | --- | --- | --- | --- | --- | --- |
| CC(C)C(CO)N1C(=O)[C@@H]2[C@H]3C(=O)OCC=C[C@H]3OC23C=CCN(Cc2ccccc2)C(=O)[C@@H]13 (stereo not given in full) | -1.27 | -0.0662 (inactive) | 0.271 | -0.154 | 0.833 | -0.635 | -0.733 | -0.69 | -1.02 | -2.22 | -1.88 | -1.62 | -0.778 | -1.48 | -0.317 | -0.392 | 0.792 | -0.375 | -1.06 | -0.511 (inactive) |
| O=C(O)[C@H]1C[C@H]2C(=O)NCC(=O)N2[C@H]1c1cccc(OCCO)c1 | -0.542 | 0.0953 (inactive) | 0.173 | -0.126 | 0.502 | 0.787 | -0.156 | 0.89 | 0.0805 | 1.09 | 1.48 | 0.221 | 0.457 | 0.742 | 1.27 | 0.161 | 1.14 | -0.13 | 0.655 | -1.6 (inactive) |
| O=C(N1CCCCC1)[C@@]1(Cc2ccccc2)N=C(c2ccc(OCCCO)cc2)O[C@H]1c1ccccc1 | 0.955 | 0.0926 (inactive) | 0.214 | 0.308 | 0.797 | 3 | 0.849 | 1.23 | -1.34 | 1.11 | 2.02 | 1.07 | 1.42 | 0.124 | 0.622 | -0.12 | -0.741 | -0.341 | 1.07 | -1.52 (inactive) |
| COCCOC(=O)N1C(=O)[C@@]2(c3cc(C#CC4(O)CCCCCC4)ccc31)[C@H](c1ccc(O)cc1)N1[C@H](c3ccccc3)[C@H](c3ccccc3)OC(=O)[C@H]1[C@@H]2C(N)=O | 0.93 | -0.108 (inactive) | 0.0196 | -0.044 | 0.704 | 1.81 | 1.34 | 1.33 | -0.485 | 0.641 | 1.53 | 0.745 | 1.36 | -0.173 | 0.419 | 0.308 | 0.446 | 0.462 | 0.706 | -1.37 (inactive) |
| COc1ccc([Si](C)(C)[C@H]2[C@H](CC(=O)N(CCO)Cc3ccccc3)O[C@@]3(C(=O)N(Cc4cccc(N5C(=O)COc6ccccc65)c4)c4ccccc43)[C@@H]2C)cc1 | -1.06 | 0.616 (inactive) | 0.0961 | -0.118 | 0.462 | 1.69 | -0.045 | 0.897 | 0.81 | 1.06 | 1.11 | 0.965 | 1.45 | 0.147 | 1.05 | 1.52 | -0.0909 | 1.26 | 0.528 | -1.8 (inactive) |
| CCN(CC)c1ccc(N2CC=CC34O[C@@H]5C=CCOC(=O)[C@@H]5[C@H]3C(=O)N(C(CO)C(C)C)[C@@H]4C2=O)cc1 (stereo not given in full) | -0.819 | 0.316 (inactive) | -0.405 | -0.104 | -0.604 | -0.408 | 0.23 | -0.635 | -0.42 | -0.374 | -1.59 | -1.27 | -0.596 | -0.236 | -0.529 | -0.208 | 1.39 | -0.771 | -1.13 | -0.638 (inactive) |
| CCCNC(=O)[C@@]1(Sc2ccc(C)cc2)CC(=O)N(Cc2cc(C(F)(F)F)cc(C(F)(F)F)c2)[C@@H]1c1ccc(CO)cc1I | 0.502 | 0.414 (inactive) | -0.125 | 0.0042 | 0.883 | 0.918 | 0.349 | 0.354 | -0.605 | -0.12 | -0.187 | -0.574 | -0.101 | -0.0242 | -0.0247 | -1.22 | -0.283 | -0.487 | -0.405 | -0.839 (inactive) |
| COc1ccc([Si](C)(C)[C@@H]2[C@@H](CC(=O)N3CCC[C@H]3CO)O[C@]3(C(=O)N(Cc4ccc(I)cc4)c4ccccc43)[C@H]2C)cc1 | -1.32 | -0.36 (inactive) | -0.0328 | -0.0707 | -0.0226 | 0.713 | 0.147 | 1.32 | 1.06 | 1.19 | 1.14 | 0.989 | 0.178 | 0.584 | 1.34 | 1.56 | 1.05 | 1.12 | 1.07 | -0.765 (inactive) |
| C#CCOc1ccc(C[C@H]2C(=O)O[C@H](Cc3ccccc3)[C@H](/C=C/C3CC3)N2CC#C)cc1 | -0.0855 | 0.319 (inactive) | -0.165 | -0.172 | 0.643 | -0.104 | 0.0683 | -0.0391 | 0.445 | -0.224 | -0.146 | 0.128 | 0.386 | 0.273 | -0.322 | -0.349 | 4.32 | -0.433 | -0.311 | -0.968 (inactive) |
| C[N+](C)(C)CCCC[C@@H]1NC(=O)[C@H]2C[C@@H](C(=O)NCCCCCN)[C@@H](c3cccc(OCCO)c3)N2C1=O | 0.913 | 0.268 (inactive) | 0.23 | -0.0633 | 0.801 | 2.41 | 1.34 | 0.965 | -0.0742 | 1.13 | 2.45 | 1.07 | 0.535 | 0.789 | 1.19 | 0.327 | -0.102 | 0.17 | 1.1 | -0.714 (inactive) |
| COc1ccc([Si](C)(C)[C@H]2[C@H](CC(=O)N3Cc4ccccc4C[C@H]3CO)O[C@@]3(C(=O)N(Cc4cccc(N5C(=O)COc6ccccc65)c4)c4ccccc43)[C@@H]2C)cc1 | -0.534 | 0.373 (inactive) | 0.0297 | -0.102 | 0.635 | 1.97 | -0.245 | 1.02 | 1.38 | 1.16 | 1.57 | 0.671 | 0.81 | 0.585 | 1.17 | 1.6 | 0.388 | 1.44 | 0.862 | -0.961 (inactive) |
